In PubChem BioAssay (Tox21):
Several values for one entry are separate records, joined by “and”; a condition that tells them apart may be missing. Equal entries are not always repeated. Records with an inconclusive call do not appear. A call without a number means that no potency is given here. Where a structure was tested more than once in an assay, its records may differ in their call. Activity calls are given as the source filed them. Calls come from the whole dose curve; as a rule, active = well fitted activation curve with a large enough effect in the repeat runs; inconclusive = weak or mixed curves; inactive = no such curve, though single readings can be large or run the other way.
Potency is the fitted concentration of half-maximal effect.

The compounds below were run against Nuclear receptor subfamily 1 group I member 3 (Homo sapiens) (UniProt Q14994) (assay: qHTS assay to identify small molecule agonists of the constitutive androstane receptor (CAR) signaling pathway (AID 1224839; note: nearly all actives have a fitted effect of over 15% in size;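 for activation: HepG2 cells stably carrying human CAR and a CYP2B6 luciferase reporter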)). Details: HepG2 hCAR CYP2B6-luciferase, agonist mode, 24 h; series mostly up to 92.4 µM.
Nuclear receptor subfamily 1 group I member 3 (Homo sapiens), sequence (Q14994 whole entry, looked up): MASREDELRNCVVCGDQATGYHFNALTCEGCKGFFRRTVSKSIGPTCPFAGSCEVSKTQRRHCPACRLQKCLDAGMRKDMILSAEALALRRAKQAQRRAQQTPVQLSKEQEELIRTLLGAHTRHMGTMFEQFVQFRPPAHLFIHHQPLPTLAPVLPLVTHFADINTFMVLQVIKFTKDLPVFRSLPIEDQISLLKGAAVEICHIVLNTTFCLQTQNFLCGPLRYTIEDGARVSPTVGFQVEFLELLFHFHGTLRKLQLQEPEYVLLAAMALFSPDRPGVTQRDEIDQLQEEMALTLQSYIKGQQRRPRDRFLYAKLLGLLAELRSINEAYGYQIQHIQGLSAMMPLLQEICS
Source text: National Center for Advancing Translational Sciences [NCATS] NIH Chemical Genomics Center [NCGC] U.S. Environmental Protection Agency [EPA] National Institutes of Environmental Health Sciences [NIEHS] National Toxicology Program [NTP] Assay overview: The constitutive androstane receptor (CAR) is a nuclear receptor which regulates multiple drug metabolizing enzymes (DMEs) and transporters. Activating CAR will generally increase the transcription and subsequent translation of CYP2B6 and CYP3A4. These two DMEs represent about 50% of the drug metabolizing potential in the body. […] Recently, there have also been studies performed indicating CARs role in energy metabolism and cancer therapy. Therefore, inducing CARs activity could have a potential effect on diabetes and cancer. Identifying environmental toxins and compounds which modulate CAR, through the use of the Tox21 10K compound collection, will be an important step in determining the toxicity and potential therapeutic effects these factors will have on the human body.
Assay Protocol Summary: A double-stable (hCAR and CYP2B6-2.2kb) transfected cell line, derived from human hepatoma (HepG2) cells, was utilized for the duration of the quantitative high-throughput screens. The HepG2-CYP2B6-hCAR cells suspended in DMEM culture medium supplemented with 10% FBS, 5 ug/mL blasticidin, 0.5 mg/mL geneticin, 100 U/mL penicillin and 100 ug/mL streptomycin were dispensed at 2500 cells/4 uL/well in 1536-well white solid bottom plates using a Multidrop Combi. After the assay plates were incubated at 37 C/5% CO2 for 4 hrs, 23 nL of compounds at 15 concentrations (from 5-48 columns) or positive control (from 1 to 4 columns) were transferred to the assay plates using a Pintool station. One uL of PK11195, was added using a Flying Reagent Dispenser to generate a final concentration of 0.75 uM PK11195 inside each well. After a 24 hr incubation period at 37 C/5% CO2, four uL of ONE-Glo reagent was added into the assay plates using a Flying Reagent Dispenser. After a 30 min incubation period at room temperature, the luminescence intensity in the assay plates was measured using a ViewLux plate reader.
For `CCCCC(CC)COC(=O)c1ccc(N(C)C)cc1` (stereo not given), the Potency was 24.5 µM (active) and inactive. In the case of `CCCCC/C=C/C=C/C=O`, the Potency is reported as “inactive”. With `O=C(c1ccc(OCCN2CCCCC2)cc1)c1c(-c2ccc(O)cc2)sc2cc(O)ccc12` the Potency was “inactive”. In the case of `Cc1c(OCC(F)(F)F)ccnc1CS(=O)c1nc2ccccc2[nH]1` (stereo not given), the Potency is reported as 30.6 µM (active) and 11.9 µM (active). In the case of `Nc1ccccc1N`, the Potency is reported as 24.3 µM (active). With `Oc1ccc(O)cc1` the Potency was 30.5 µM (active) and 34.4 µM (active). `COc1cccc2c1C(=O)c1c(O)c3c(c(O)c1C2=O)C[C@@](O)(C(=O)CO)C[C@@H]3O[C@H]1C[C@H](N)[C@H](O)[C@H](C)O1` was tested, and the Potency was “inactive”. For `C=CC(C)(CCC=C(C)C)OC(C)=O` (stereo not given), the Potency was “inactive”. For `C=C(C)C(=O)OCCOC(=O)C(=C)C`, the Potency was “inactive”. In the case of `CC(=O)c1ccccn1`, the Potency is reported as “inactive”. For `Cc1c(C(N)=O)cc([N+](=O)[O-])cc1[N+](=O)[O-]`, the Potency was “inactive”. For `CC(=O)Oc1ccccc1C(=O)Nc1ncc([N+](=O)[O-])s1`, the Potency was 556 nM (active) and 473 nM (active). For `CCCCOCCOCCOCCO`, the Potency was “inactive”. In the case of `CCC(C)(O)CCCC(C)C` (stereo not given), the Potency is reported as “inactive”. In the case of `c1ccc2c(c1)Oc1ccccc1S2`, the Potency is reported as “inactive”. `OC(CCl)CCl` was tested, and the Potency was “inactive”. With `Nc1ncnc2nc[nH]c12` the Potency was “inactive”. `CCOC(=O)C(C#N)=C(c1ccccc1)c1ccccc1` was tested, and the Potency was 3.86 µM (active) and 3.76 µM (active). `C[C@]12CCC(=O)C=C1CC[C@@H]1[C@@H]2C(=O)C[C@@]2(C)[C@H]1CC[C@]2(O)C(=O)CO` was tested, and the Potency was “inactive”. For `O=C(c1ccccc1)c1ccccc1O`, the Potency was “inactive”. `c1cc(-c2ccncc2)ccn1` was tested, and the Potency was “inactive”. In the case of `COc1cc([C@@H]2c3cc4c(cc3[C@H](O)[C@H]3COC(=O)[C@H]23)OCO4)cc(OC)c1OC`, the Potency is reported as “inactive”. With `OC1CCCCCCCCCCC1` the Potency was “inactive”. With `S=C(NC1CCCCC1)NC1CCCCC1` the Potency was “inactive”. With `CC(C)OB(OC(C)C)OC(C)C` the Potency was “inactive”. For `O=CCc1ccccc1`, the Potency was “inactive”. `C#C[C@]1(O)CC[C@H]2[C@@H]3CCc4cc(OC)ccc4[C@H]3CC[C@@]21C` was tested, and the Potency was 27.3 µM (active) and 23.7 µM (active). With `CC(=O)C1(C)CC2=C(CCCC2(C)C)CC1C` (stereo not given) the Potency was “inactive”. `COC(=O)C1=C(C)NC(C)=C(C(=O)OCCN(C)Cc2ccccc2)C1c1cccc([N+](=O)[O-])c1` (stereo not given) was tested, and the Potency was “inactive”. `O=C1OC2(c3cc(Br)c(O)c(Br)c3Oc3c2cc(Br)c(O)c3Br)c2c(Cl)c(Cl)c(Cl)c(Cl)c21` was tested, and the Potency was “inactive”. For `CC(C)OC(=O)C(C)(C)Oc1ccc(C(=O)c2ccc(Cl)cc2)cc1`, the Potency was 54.5 µM (active) and 26.6 µM (active). For `CC(CCC(=O)O)(c1ccc(O)cc1)c1ccc(O)cc1`, the Potency was “inactive”. In the case of `CN1C(C(=O)Nc2ccccn2)=C(O)c2ccccc2S1(=O)=O`, the Potency is reported as “inactive”. For `c1ccc2c(c1)c1cccc3ccc4cccc2c4c31`, the Potency was 13.6 µM (active) and 27.3 µM (active). With `CC(=O)CC/C=C(\C)CCC=C(C)C` the Potency was “inactive”. `Cc1cccc(N(C)C(=S)Oc2ccc3ccccc3c2)c1` was tested, and the Potency was 27.3 µM (active) and 26.6 µM (active). `Nc1ncn([C@@H]2O[C@H](CO)[C@@H](O)[C@H]2O)c(=O)n1` was tested, and the Potency was “inactive”. With `CCC(C)OC(=O)c1ccc(O)cc1` (stereo not given) the Potency was 61.5 µM (active) and 54.5 µM (active). `O=C(/C=C/C=C/c1ccc2c(c1)OCO2)N1CCCCC1` was tested, and the Potency was 1.73 µM (active) and 3.86 µM (active). In the case of `CCCc1c(OCCCCc2nn[nH]n2)ccc(C(C)=O)c1O`, the Potency is reported as “inactive”.
